ssDAF-12 act – S. stercoralis DAF-12 nuclear receptor activators, primary screen, cell-based, luminescence, HEK293, GRIP1 co-expression, lit1-tk-luc; HEK293 ssDAF-12/GRIP1 lit1-tk-luc reporter; % of 3 µM dafachronic acid response; activation, % at 6.8 µM; 370,000 tested, 1% active; AID 652126, 2013;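 active = activation above the mean over all tested compounds plus 3 SD, cut at about 0.9% in these data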
hgDAF12 agonist – H. glycines DAF-12 receptor agonists, primary screen, cell-based, luminescence, HEK293, GAL4 fusion, UAS-luciferase | Nuclear hormone receptor DAF-12 (Heterodera glycines), GAL4 fusion | HEK293 GAL4-hgDAF12 UAS-luciferase reporter, agonist luminescence; normalized to butyrate control | activation, % at 6.8 µM | 370,000 tested, 1.8% active | AID 687014, 2013;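 active = activation above a cutoff set at the mean of all screened compounds plus 3 SD, cut at about 10% in these data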
DAX1 inh-1 – DAX1 (NR0B1) inhibitors on StAR promoter, primary screen, cell-based, luminescence, SF-1 (NR5A1), full-length DAX-1; HEK293T StAR-luciferase reporter, SF-1/DAX-1 repression relief; inhibition, % at 6.8 µM; AID 652010, 2013; 370,000 tested, 1.1% active;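 active = inhibition above the mean over all tested compounds plus 3 SD, cut at about 3.6% in these data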;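 also: higher inhibition means more luminescence from relief of DAX-1 repression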
DAX1 inh-2 – DAX1 (NR0B1) inhibitors, primary screen, cell-based, HEK293, Gal4-DAX1, luciferase luminescence; Nuclear receptor subfamily 0 group B member 1 (Homo sapiens), P51843; HEK293 Gal4-DAX1 luciferase reporter; inhibition, % at 6.75 µM; 340,000 tested, 0.99% active; AID 504766, 2011;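 active = inhibition above the mean over all tested compounds plus 3 SD, cut at about 4.2% in these data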;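 also: inhibition shows as a rise in luminescence from relieved DAX1 repression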
hcDAF12 agonist – H. contortus DAF-12 nuclear receptor activators, primary screen, cell-based, luminescence, HEK293, lit1-tk-luc reporter; activation, % at 6.8 µM; HEK293 hcDAF-12 lit1-tk-luc reporter; 0% DMSO, 100% Δ7-dafachronic acid; 370,000 tested, 1.4% active; AID 652067, 2013;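 active = activation above the mean of all tested compounds plus 3 SD, cut at about 5.5% in these data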
LXRb hcDAF ctr – LXR agonists, Gal4 luciferase reporter, confirmation, counter-screen for hcDAF-12 agonist project, cell-based, luminescence, HEK293, H. contortus campaign; activation, % at 6.8 µM; 3,400 tested, under 10 active; AID 743027, 2013; shares compounds with hcDAF12 agonist; HEK293 Gal4-LXR tk-luc reporter, 24 h; normalized: DMSO 0%, positive control 100%;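 active = mean percent activation of the reporter above a cutoff set as the average over tested compounds plus their standard deviation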
Target sequence (P55055 whole entry, looked up, the tested form may be a part): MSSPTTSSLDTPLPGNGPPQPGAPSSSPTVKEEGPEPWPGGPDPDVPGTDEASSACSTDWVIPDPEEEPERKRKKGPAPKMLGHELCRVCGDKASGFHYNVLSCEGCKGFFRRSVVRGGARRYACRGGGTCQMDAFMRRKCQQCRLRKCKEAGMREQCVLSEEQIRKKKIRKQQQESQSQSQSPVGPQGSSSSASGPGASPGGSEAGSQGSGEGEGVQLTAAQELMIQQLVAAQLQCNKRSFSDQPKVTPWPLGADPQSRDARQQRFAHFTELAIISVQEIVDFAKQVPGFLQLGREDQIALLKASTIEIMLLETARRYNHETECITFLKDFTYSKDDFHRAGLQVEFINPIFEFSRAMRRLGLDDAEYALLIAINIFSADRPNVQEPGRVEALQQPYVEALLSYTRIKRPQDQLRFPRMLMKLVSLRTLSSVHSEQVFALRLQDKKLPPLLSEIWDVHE
hcDAF12 ag – H. contortus DAF-12 receptor agonists, confirmation, cell-based, luminescence, HEK293, lit1-tk-luc, triplicate | 3,400 tested, 61% active | shares compounds with hcDAF12 agonist | HEK293 hcDAF-12 lit1-tk-luc reporter; % of Δ7-dafachronic acid response | activation, % at 6.8 µM;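 active = mean activation across triplicate tests above the threshold derived from the earlier primary screen, cut at about 5.5% in these data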
Large screens that a line does not name were inactive (follow-up assays come after a bar, where shown). A selection: hits, their analogues and other compounds. The true share with any hit is near 4.1%.

COCCNC(=O)C1(C)CCN(C(=O)c2cccc(C)c2C)C1 (stereo not drawn)	none (no result: DAX1 inh-2)
COc1ccccc1C(=O)NC(=S)Nc1cccnc1Cl	ssDAF-12 act 1.2, hcDAF12 agonist 8.1 | LXRb hcDAF ctr inactive | hcDAF12 ag 19
CCNC(=S)Nc1cccc(NC(=O)c2ccccc2O)c1	none
Cc1cccc(-c2cccc3c4c([nH]c23)[C@@H]2C[C@H](N(C)C(=O)NC3CCCCC3)[C@H]([C@H](C)O)C(=O)N2CC4)c1	none (no result: DAX1 inh-2)
Cc1nc2ccccc2nc1SCC(=O)c1ccccc1	hcDAF12 agonist 6.7 | LXRb hcDAF ctr inactive | hcDAF12 ag inactive
Clc1ccc(/C=N/Nc2nnc(Cl)c3ccccc23)cc1	ssDAF-12 act 1.6, hcDAF12 agonist 7.0 | LXRb hcDAF ctr inactive | hcDAF12 ag 8.7
COC(=O)[C@@H]1N=C(c2ccc(OC)cc2)O[C@]12C(=O)N(Cc1cn(-c3ccccc3)nn1)c1cccc(Cl)c12	none (no result: DAX1 inh-2)
O=C(Nc1ccsc1C(=O)O)c1cccc(Oc2ccccc2)c1	hgDAF12 agonist 13, hcDAF12 agonist 7.8 | LXRb hcDAF ctr inactive | hcDAF12 ag 7.3
CCOc1ccc(NC(=S)NNc2ccnc3cc(Cl)ccc23)cc1	hcDAF12 agonist 7.9 | LXRb hcDAF ctr inactive | hcDAF12 ag inactive
Oc1ccc(Nc2nc(-c3cccnc3)cs2)cc1	none (no result: ssDAF-12 act, hgDAF12 agonist, DAX1 inh-1, hcDAF12 agonist)
COc1cccc2[nH]c(C(=O)NCCCN3CCCC3=O)cc12	none
CC(C)CN1C(=O)N2Cc3ccccc3C2CS1(=O)=O (stereo not drawn)	none (no result: DAX1 inh-2)
COc1ccc(Cl)cc1/C=C/c1ccc2cccc(O)c2n1	hcDAF12 agonist 7.7 | LXRb hcDAF ctr inactive | hcDAF12 ag inactive
CC(=O)N1CCN(C2=NC(=O)C(=C3CCCCC3)S2)CC1	none
Nc1nc(SCC(=O)O)[nH]c(=O)c1NC(=O)c1ccco1	none
O=C(c1ccc(-c2ccc([N+](=O)[O-])cc2)o1)N1CCCCC1	hgDAF12 agonist 17, hcDAF12 agonist 8.4 | LXRb hcDAF ctr inactive | hcDAF12 ag inactive
C(=N\Nc1ncnc2ccccc12)/c1ccccc1	ssDAF-12 act 1.3, hgDAF12 agonist 15, hcDAF12 agonist 8.4 | LXRb hcDAF ctr inactive | hcDAF12 ag 8.5
O=S(=O)(NCc1c(Cl)cccc1Oc1ccccc1)c1ccccc1	hcDAF12 agonist 20 | LXRb hcDAF ctr inactive | hcDAF12 ag inactive
O=[N+]([O-])c1ccc(Nc2nc(Cl)nc(NCCO)n2)cc1	hcDAF12 agonist 6.8 | LXRb hcDAF ctr inactive | hcDAF12 ag inactive
COC(=O)[C@]1(CNC(=O)Nc2ccc(C)c(Cl)c2)CC(=O)N(C)[C@@H]1c1ccccc1	none (no result: DAX1 inh-2)
COc1ccc(CCN2C(=O)COc3ccccc3C2C(=O)NCc2ccccc2)cc1OC (stereo not drawn)	none (no result: DAX1 inh-2)
Nc1ccccc1C(=O)NN=Cc1cccnc1	none (no result: DAX1 inh-2)
Cc1cccc(/C(N)=N/OC(=O)c2ccc(F)cc2)c1	hgDAF12 agonist 13, hcDAF12 agonist 7.2 | LXRb hcDAF ctr inactive | hcDAF12 ag inactive
COc1ccc(CNC(=S)OC2CCC23CCC(c2ccccc2)CC3)cc1 (stereo not drawn)	none (no result: DAX1 inh-2)
Cc1cc2nn(-c3ccc(Cl)cc3)nc2cc1N	ssDAF-12 act 1.0, hcDAF12 agonist 9.7 | LXRb hcDAF ctr inactive | hcDAF12 ag 13

Screens from PubChem.
